PubChem BioAssay AID1159580 (chemical genetic matrix, 2015)
In all, about 5,500 compounds went through this assay and about 2,000 (36%) were called active. Roughly 18% stayed inconclusive and do not appear here. No stated cut-off is given here; in the data, active means normalized growth mostly below about 0.91 (no sharp cut-off); inconclusive means no clear call, values can overlap the other calls; inactive means mostly above about 0.92. The list shows a part of the results.

Assay: chemical genetic growth profiling, strain panel (AID 1159580);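 further: tested at 20 µM; growth read once vehicle control cultures reached saturation at 30 °C; 1 = growth at the plate median or of vehicle wells; lower values mean less growth of the strain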
Conditions: S. cerevisiae deletion strains, growth OD
[1] = locus YAL013W, strain DEP1, active compounds read low
[2] = locus YGR078C, strain PAC10, active compounds read low
[3] = locus YJR075W, strain HOC1, active compounds read low
[4] = locus YMR263W, strain SAP30, active compounds read low
[5] = locus YMR307W, strain GAS1, active compounds read low
[6] = locus YNL153C, strain GIM3, active compounds read low
[7] = locus YNL322C, strain KRE1, active compounds read low
[8] = locus YPL055C, strain LGE1, active compounds read low
[9] = locus YPL241C, strain CIN2, active compounds read low
[10] = locus YAL040C, strain CLN3, active compounds read low
[11] = locus YCL061C, strain MRC1 (second series), active compounds read low
[12] = locus YDR363W, strain ESC2, active compounds read low
[13] = locus YER002W, strain NOP16, active compounds read low
[14] = locus YNL175C, strain NOP13, active compounds read low
[15] = locus YNL197C, strain WHI3, active compounds read low
[16] = locus YNL224C, strain SQS1, active compounds read low
[17] = locus YOR083W, strain WHI5 (second series), active compounds read low

Measured: normalized growth

CCOC(=O)CC1=Nn2c(nnc2-c2cc(Cl)cc(Cl)c2)SC1
active: locus YBR229C, strain ROT2, active compounds read low 0.905 | locus YHR030C, strain SLT2, active compounds read low 0.538 | locus YJL187C, strain SWE1, active compounds read low 0.913 | [3] 0.811 | locus YML094W, strain GIM5, active compounds read low 0.823 | locus YNL298W, strain CLA4 (second series), active compounds read low 0.823
inactive: [1] 0.97 | locus YDL101C, strain DUN1, active compounds read low 0.914 | locus YDL134C, strain PPH21, active compounds read low 0.996 | locus YDR150W, strain NUM1, active compounds read low 0.857 | locus YEL061C, strain CIN8, active compounds read low 0.934 | [2] 0.97 | locus YGR229C, strain SMI1, active compounds read low 0.979 | locus YHR087W, strain rtc3, active compounds read low 0.927 | locus YJR043C, strain POL32, active compounds read low 0.989 | locus YLR039C, strain RIC1, active compounds read low 0.91 | locus YLR058C, strain SHM2 (second series), active compounds read low 0.971 | locus YLR085C, strain ARP6, active compounds read low 0.808 | locus YLR262C, strain YPT6, active compounds read low 0.982 | locus YMR219W, strain ESC1, active compounds read low 0.955 | [4] 0.965 | [5] 0.806 | [6] 0.95 | [7] 0.977 | locus YNR030W, strain Alg12, active compounds read low 0.914 | [8] 0.864 | [9] 1.01 | locus YPR135W, strain CTF4, active compounds read low 0.714

C=CCN1CC[C@]23CCCCC2[C@H]1Cc1ccc(O)cc13 (stereo not given in full)
inactive: [1] 1.02 | [10] 1.01 | [11] 1.01 | [12] 1.02 | [13] 1 | [2] 0.995 | [3] 0.999 | [5] 1.01 | [6] 1.02 | [14] 1.01 | [15] 0.997 | [16] 0.988 | [17] 1.01

C=CCN1CCC23c4c5ccc(O)c4O[C@H]2C(=O)CC[C@@]3(O)C1C5 (stereo not given in full)
inactive: [1] 1.01 | [10] 1 | [11] 1 | [12] 1.01 | [13] 0.994 | [4] 0.998 | [5] 0.998 | [14] 0.997 | [15] 1.01 | [16] 1.01 | [7] 1.01 | [17] 1 | [8] 1.02 | [9] 1
